Outcome data for two molecules are collected here from PubChem BioAssay AID1730 (National Center for Advancing Translational Sciences (NCATS), 2009).

Inconclusive results are not listed. Calls of active or inactive are those of the source. Calls come from the whole dose curve; as a rule, active = well fitted inhibition curve with a large enough effect; inconclusive = small, poorly fitted or top-dose-only effect; inactive = no such curve, though single readings can be large or run the other way.

A short description of the test: Counterscreen Assay for Inhibitors of the ERK Signaling Pathway using a Homogeneous Screening Assay. To be noted: AlphaScreen bead counterscreen in cell lysate, 5 h; series mostly up to 45.6 µM. From the text: qHTS Assay for Inhibitors of the ERK Signaling Pathway using a Homogeneous Screening Assay
NIH Chemical Genomics Center [NCGC]
NIH Molecular Libraries Screening Centers Network [MLSCN]
Assay Submitter (PI): Dr. Wei Zheng, NCGC/NIH
The Ras/extracellular-signal-regulated kinase (ERK) mitogen activated protein (MAP) kinase signaling pathway (ERK1/2 cascade) plays is a key role in transmitting signals from the cell surface to the nucleus (Nishida and Gotoh 1993; Chang and Karin, 2001). The cascade is initiated by the small G-protein Ras, which recruits Raf […], where activation occurs. Alternatively, this pathway can be activated by elevating intracellular cAMP.
Activation of the ERK pathway is essential in increased cell division and cell survival. Sustained and constitutive activation of the ERK pathway, however, has been linked to uncontrolled cell proliferation, increased cell survival, and tumor progression. Thus, the ERK has been as an attractive target for cancer chemotherapy in the past few years (Sebolt-Leopold and Herrera, 2004). […]
Biotinylated rabbit IgG was used to perform a counter-screen in the context of an AlphaScreen assay kit provided by PerkinElmer. […] AC50 values were determined from concentration-response data modeled with the standard Hill equation. […]
(10) Detect the assay plate in an EnVision plate reader (PerkinElmer) using the AlphaScreen detection mode. […]
A general note: Counterscreens check selectivity or assay interference.

Consider `O=C1NC(=O)C(=Cc2ccccc2Oc2ccc(F)cc2)C(=O)N1`, for which the molecule was called inactive.
Under `CCN1C(=O)NC(=O)/C(=C/c2cc(C)n(-c3sc(C)c(C)c3C#N)c2C)C1=O` stands “inactive”.
